According to PMC4336329 (PLoS ONE, 2015):
About 14,000 (4.5%) of roughly 310,000 compounds showed an effect of 50% or more. The effect is printed as a negative number. What follows is part of a selection rich in strong results, with near analogues and random picks from the rest.

Each compound was assayed against human ether-à-go-go-related gene (hERG) potassium channel (human, UniProt Q12809) (assay: primary screen, population patch clamp on CHO cells stably expressing hERG; higher = less effect of the substance).
Sequence of human ether-à-go-go-related gene (hERG) potassium channel (Q12809 whole entry, looked up): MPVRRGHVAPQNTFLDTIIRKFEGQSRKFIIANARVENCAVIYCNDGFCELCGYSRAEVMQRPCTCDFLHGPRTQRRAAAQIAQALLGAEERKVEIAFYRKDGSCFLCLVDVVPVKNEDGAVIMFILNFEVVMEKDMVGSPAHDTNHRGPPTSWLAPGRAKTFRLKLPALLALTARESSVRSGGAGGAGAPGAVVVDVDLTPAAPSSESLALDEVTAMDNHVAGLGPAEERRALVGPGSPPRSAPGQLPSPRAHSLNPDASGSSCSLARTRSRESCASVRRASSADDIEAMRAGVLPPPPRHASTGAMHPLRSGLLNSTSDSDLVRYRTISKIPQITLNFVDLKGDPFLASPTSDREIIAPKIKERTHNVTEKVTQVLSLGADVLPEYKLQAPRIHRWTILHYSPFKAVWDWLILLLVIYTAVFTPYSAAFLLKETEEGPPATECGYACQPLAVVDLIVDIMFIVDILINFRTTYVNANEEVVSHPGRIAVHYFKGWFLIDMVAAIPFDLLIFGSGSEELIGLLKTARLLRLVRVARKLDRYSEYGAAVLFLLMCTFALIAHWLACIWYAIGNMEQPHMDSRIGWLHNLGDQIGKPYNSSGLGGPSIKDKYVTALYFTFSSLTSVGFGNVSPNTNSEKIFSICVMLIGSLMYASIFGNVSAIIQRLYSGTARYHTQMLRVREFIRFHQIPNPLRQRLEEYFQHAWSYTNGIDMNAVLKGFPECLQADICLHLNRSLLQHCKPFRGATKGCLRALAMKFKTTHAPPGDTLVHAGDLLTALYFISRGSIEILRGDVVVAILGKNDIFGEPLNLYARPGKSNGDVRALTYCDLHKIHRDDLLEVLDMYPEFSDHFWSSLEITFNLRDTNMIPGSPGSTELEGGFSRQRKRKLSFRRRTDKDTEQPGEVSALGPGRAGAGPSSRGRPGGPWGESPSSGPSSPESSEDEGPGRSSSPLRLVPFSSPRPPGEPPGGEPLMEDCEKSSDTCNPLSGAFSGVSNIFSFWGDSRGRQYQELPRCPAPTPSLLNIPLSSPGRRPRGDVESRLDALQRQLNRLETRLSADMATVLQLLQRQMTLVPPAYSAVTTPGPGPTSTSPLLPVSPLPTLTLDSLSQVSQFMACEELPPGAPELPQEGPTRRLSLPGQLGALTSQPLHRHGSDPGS
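Note: peak tail current of the secondary pulse compared with the same well before compound.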

Point of comparison: CN(C)c1cc[n+](CC(=O)c2ccc(-c3ccccc3)cc2)cc1.[Cl-], “hERG current change (%, negative = inhibition) at 10uM” value -2.97%. Against it:
- COc1ccc(S(=O)(=O)N2CCN(C3CCCC(C)C3)CC2)cc1.O=C(O)C(=O)O (centres unmarked) — lower, -16.7%
- CCCCN(C)C(=O)CCC(=O)Nc1ccc2nc(N3CCN(C)CC3)cc(C)c2c1 — higher, 11%
- CC1=CC(C)(C)N(C(=O)c2ccccc2)c2ccccc21 — lower, -8.02%
- CN(C)S(=O)(=O)c1ccc(N2CCCC2)c(C(=O)Nc2nc(-c3cc(F)ccc3F)cs2)c1 — higher, 0.334%
- CCOCCCN(C)C1CCN(C(=O)c2oc3ccccc3c2NC(=O)c2ccc([N+](=O)[O-])cc2)CC1 — lower, -75.9%
- CCOCCCN(C)C1CCN(C(=O)c2oc3ccccc3c2NC(=O)c2cccc([N+](=O)[O-])c2)CC1 — lower, -79.7%
- COc1cc2c(cc1NC(=O)c1cccc([N+](=O)[O-])c1)oc1ccccc12 — higher, 1.9%
- CCC(CC)C(=O)Nc1c(C(=O)N2CCN(c3ccccc3)CC2)oc2ccccc12 — higher, 3.17%
- O=C(Nc1c(C(=O)N2CCOCC2)oc2ccccc12)c1cccc([N+](=O)[O-])c1 — lower, -20.2%
- CCOC(=O)c1oc2ccccc2c1NC(=O)c1ccc(S(=O)(=O)N(C)C)cc1 — higher, 13%
- CCOC(=O)N1CCC(NC(=O)C2CCCN(C(=O)c3cc4sccc4n3C)C2)CC1 (centres unmarked) — lower, -5.34%
- CS(=O)(=O)O.OC(c1cc(C(F)(F)F)nc2c(Cl)cc(Cl)cc12)C1CCCCN1 (centres unmarked) — lower, -23.8%
- Cc1[nH]n(-c2ccccc2)c(=O)c1N=Nc1ccc(C(=O)O)cc1 — higher, 25.7%
- CC(=O)NC1C(Oc2ccccc2C)OC2COC(c3ccco3)OC2C1O (centres unmarked) — higher, 3.59%
- COc1ccc(-c2c(C(C)=O)c(C)nc3sc4c(=O)[nH]nnc4c23)cc1 — higher, 8.95%
- Cc1ccccc1OCC(O)Cn1c(NCc2ccco2)nc2c1c(=O)[nH]c(=O)n2C (centres unmarked) — higher, 4.8%
- Cn1c(=O)c2c(nc(NCc3ccco3)n2CC(O)COc2ccccc2)n(C)c1=O (centres unmarked) — lower, -25.9%
- Cc1ccccc1OCC(O)Cn1c(NCc2ccco2)nc2c1c(=O)n(C)c(=O)n2C (centres unmarked) — lower, -52.1%
- Cc1oc(S(=O)(=O)N2CCCCC2)cc1NC(=O)Nc1ccc(F)cc1 — higher, 3.43%
- COc1ccc(CN2CCC(Oc3cc(C(=O)NC4CC4)ccc3OC)CC2)c(O)c1 — lower, -77.3%
- C=CCOc1ccccc1CN1CCC(Oc2cc(C(=O)NC3CC3)ccc2OC)CC1 — lower, -72.2%
- COc1ccc(CN2CCC(Oc3ccc(C(=O)NCc4ccccn4)cc3)CC2)c(F)c1 — lower, -12.6%
- C=CCC(O)(CC=C)CNC(=O)c1ccc(OC)c(OC2CCN(C(C)=O)CC2)c1 — higher, 14.9%
- CCOc1ccccc1CN1CCC(Oc2cccc(C(=O)NCCOC)c2)CC1 — lower, -30.8%
- COc1ccc(C(=O)NCCc2ccccc2F)cc1OC1CCN(C(C)=O)CC1 — higher, 4.19%
- COc1ccc(C(=O)NC2CC2)cc1OC1CCN(Cc2ccccc2O)CC1 — lower, -102%
- COc1ccc(C(=O)NC2CCc3ccccc32)cc1OC1CCN(C(C)=O)CC1 (centres unmarked) — higher, -0.012%
- COc1ccc(OC)c(CN2CCC(N3CCC(C(=O)NC4CC4)CC3)CC2)c1 — lower, -11.1%
- COc1ccc(C(=O)NC2CC2)cc1OC1CCN(Cc2ccccc2F)CC1 — lower, -78%
- COc1cc(C(=O)NC2Cc3ccccc3C2)ccc1OC1CCN(C(C)=O)CC1 — higher, 4.22%
- COc1ccc(C(=O)N(C)C2CCCN(Cc3ccccc3F)C2)cc1OC (centres unmarked) — higher, 11.1%
- Cc1ccc(Nc2nc3ccccc3n3cnnc23)cc1C — higher, 15.5%
- CCOC(=O)N1CCN(C(=O)CSc2nnc(COc3ccc(Cl)cc3)o2)CC1 — lower, -37.8%
- CCOCCCNC(=O)CCc1nnc2ccc(N3CCCCC3)nn12 — higher, 11.1%
- COc1ccc(OC)c(NC(=O)C2CC(=O)N(c3ccccc3)C2)c1 (centres unmarked) — higher, 5.86%
- O=C(CCC(=O)OCC(=O)c1ccc(-c2ccccc2)cc1)Nc1cccc(Cl)c1 — higher, 1.65%
- CCn1ncc(CN2CCC(Oc3cc(C(=O)NC4CC4)ccc3OC)CC2)c1C — lower, -21.5%
- COc1ccc(C(=O)NC2CC2)cc1OC1CCN(Cc2cc(C)c(C)cc2C)CC1 — lower, -83.1%
- COc1ccc(C(=O)NC2CC2)cc1OC1CCN(Cc2cnn(C)c2C)CC1 — lower, -27.2%
- O=C(CCl)Nc1nc(-c2ccco2)c(-c2ccco2)s1 — lower, -10.1%
- COc1cccc(CN(C)C(=O)c2cccc(OC3CCN(C4CCCC4)CC3)c2)c1 — lower, -55.1%
- CN(Cc1ccc(F)cc1)C(=O)c1cccc(OC2CCN(C3CCCC3)CC2)c1 — lower, -61%
- COc1cccc(CN(C)C(=O)c2cccc(OCc3ccccc3)c2)c1 — higher, 13.1%
- COCCC1CCCCN1C(=O)c1cccc(OC2CCN(C3CCCC3)CC2)c1 (centres unmarked) — higher, 17.6%
- O=C(c1cccc(OC2CCN(C3CCCC3)CC2)c1)N1CCCCCCC1 — lower, -36%
- CN(Cc1ccc(F)cc1)C(=O)c1cccc(OCc2ccccc2)c1 — lower, -16.9%
- O=[N+]([O-])C(C1CCS(=O)(=O)C1)C1CCS(=O)(=O)C1 (centres unmarked) — higher, 11.9%
- Cc1cccc(C2N(c3ccc(F)cc3)C(=O)C3CCCN32)c1 (centres unmarked) — lower, -12.3%
- COc1cc(CN2CCCCCC2)c([N+](=O)[O-])cc1OC — higher, 3.94%
- COc1cc(CN2CCN(C(=O)CC(C)C)CC2)c([N+](=O)[O-])cc1OC — higher, 8.77%
- CCN1CCN(Cc2cc(OC)c(OC)cc2[N+](=O)[O-])CC1 — higher, 8.59%
- COc1cc(CN2CCN(Cc3ccc([N+](=O)[O-])cc3)CC2)c([N+](=O)[O-])cc1OC.O=C(O)C(=O)O — lower, -68.2%
- COc1cc(CN2CCN(Cc3ccc(C)cc3)CC2)c([N+](=O)[O-])cc1OC.O=C(O)C(=O)O — lower, -77.2%
- COc1cccc(CN2CCN(Cc3cc(OC)c(OC)cc3[N+](=O)[O-])CC2)c1.O=C(O)C(=O)O — lower, -46.3%
- Cc1cccc2[nH]c(CN(C)C(=O)CC3C(=O)NCCN3CC(C)(C)C)nc12 (centres unmarked) — higher, 3.23%
- Cc1cc(C(=O)NCc2ccco2)sc1C — higher, 16.2%
- CCO[C@H]1c2c(ccc3ccc(=O)oc23)OC(C)(C)[C@@H]1O — higher, 20.9%
- Cc1ccc(SCCc2cc[n+](CC(=O)c3ccccc3)cc2)cc1 — lower, -70.5%
- Cc1ccc(SCCNC(=O)c2ccccc2)cc1 — higher, -0.806%
- Cc1ccc[n+](CC(=O)c2ccccc2)c1.[Br-] — higher, 13.7%
- Cc1ccc(C(=O)C[n+]2ccc3ccccc3c2)cc1.[Br-] — lower, -33.6%
- Cc1ccc(C(=O)C[n+]2ccc(Cc3ccccc3)cc2)cc1.[Cl-] — lower, -73.6%
- Cc1ccc[n+](CC(=O)c2ccc(-c3ccccc3)cc2)c1.[Br-] — lower, -52.4%
- Cc1cc[n+](CC(=O)c2ccc(NC(=O)c3ccccc3)cc2)cc1.[Br-] — higher, 2.6%
- Cc1cc(C)c[n+](CC(=O)c2ccc(-c3ccccc3)cc2)c1.[Br-] — lower, -45.3%
- O=C(c1cc2ccccc2oc1=O)N1CCN(c2ncccn2)CC1 — higher, 8.16%
- c1ccc2[nH]c(CSc3nnc(-c4ccncc4)o3)nc2c1 — lower, -24.8%
- Cl.Oc1ccccc1Nc1nc(NCc2ccco2)c2ccccc2n1 — lower, -29.3%
- Cc1ccc(Nc2nc(NCc3ccco3)c3ccccc3n2)cc1.Cl — higher, 16.9%
- Cc1ccccc1Nc1nc(NCc2ccco2)c2ccccc2n1.Cl — lower, -63.6%
- COc1ccccc1Nc1nc(NCc2ccco2)c2ccccc2n1.Cl — lower, -20.3%
- Cl.c1ccc(Nc2nc(NCc3ccco3)c3ccccc3n2)cc1 — lower, -71%
- Cl.Fc1ccc(Nc2nc(NCc3ccco3)c3ccccc3n2)cc1 — lower, -37.2%
- COc1ccc(O)c(C(=O)/C=C/c2cc3ccccc3o2)c1 — higher, 7.22%
- CN1C(=O)/C(=C/c2ccc(C(F)(F)F)cc2)Sc2ccc(C(=O)N3CCN(c4ccccn4)CC3)cc21 — higher, 5.11%
- C[C@@H]1O[C@@H](Oc2c(-c3cc(O)c(O)c(O)c3)oc3cc(O)cc(O)c3c2=O)[C@H](O)[C@H](O)[C@H]1O — higher, 4%
- CN(C)CCCN(C(=O)COc1ccccc1)c1nc2ccc(Cl)cc2s1.Cl — lower, -67.1%
- CN(C)CCCN(C(=O)COc1ccccc1)c1nc2ccc(F)cc2s1.Cl — lower, -68%
- CN(C)CCCN(C(=O)COc1ccc(Cl)cc1)c1nc2ccc(F)cc2s1.Cl — lower, -21.4%
- Cc1ccc2nc(N(CCCN(C)C)C(=O)CS(=O)(=O)c3ccccc3)sc2c1.Cl — lower, -22.7%
- CCN(CC)CCN(C(=O)CCOc1ccccc1)c1nc2ccc(F)cc2s1.Cl — lower, -8.61%
- Cc1ccc2nc(N(CCCN(C)C)C(=O)COc3ccc(Cl)cc3)sc2c1.Cl — lower, -8.71%
